Screening results (PubChem)
This is a sample that favours compounds with a hit; in the whole collection about 21% have one here.
NS1 inh – influenza NS1 inhibition | Potency, µM (doses to about 46.1 µM), for the others: at the highest dose activity, positive = more growth | 0.4% of 270,000 active; calls by dose curve; further: potency means the concentration at half of the fitted maximal effect; actives are rising curves; nearly all actives have a fitted effect of over 50% in size
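A cell-based growth assay was used: compounds that relieve NS1-induced slow growth of budding yeast raise OD600. Assay medium was yeast nitrogen base with ammonium sulphate and -URA supplement, pH 6.0, with 2% galactose.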
FBPA Giardia inh – Giardia lamblia aldolase inhibition; A8B2U2; purified Giardia FBPA; Potency, µM (series often up to 59.6 µM), without a hit: at the top dose activity, negative = inhibition, actives largely listed as inhibitors; 0.71% of 290,000 active; AID 2451; further: potency means the concentration at half of the fitted maximal effect; on the % scale 0 is the no-effect control and ±100 the full control effect; nearly all actives have a fitted effect of over 55% in size
Target sequence (A8B2U2 whole entry, looked up): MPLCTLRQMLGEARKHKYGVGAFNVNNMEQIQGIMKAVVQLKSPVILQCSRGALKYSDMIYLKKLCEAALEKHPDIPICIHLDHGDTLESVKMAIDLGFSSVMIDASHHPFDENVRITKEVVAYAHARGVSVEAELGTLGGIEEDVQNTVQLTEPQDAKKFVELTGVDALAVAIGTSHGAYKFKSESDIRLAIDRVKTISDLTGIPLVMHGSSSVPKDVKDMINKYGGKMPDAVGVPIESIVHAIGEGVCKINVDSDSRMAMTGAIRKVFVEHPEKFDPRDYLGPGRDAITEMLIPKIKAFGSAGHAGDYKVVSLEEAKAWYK
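Giardia FBPA (40 nM reagent) was preincubated 10 min at RT with compound (up to 57.5 uM final), then substrate plus GAPDH/TPI/NAD/arsenate coupling system with diaphorase/resazurin was added; resorufin fluorescence (525/598 nm) was read after 20 min.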
CHX counter – counter-screen for Shiga toxin inhibitors: cycloheximide protein synthesis inhibition; AID 2314; 12% of 300,000 active; cell reporter, cycloheximide protein synthesis inhibition counterscreen; max response, %; in the data active means max response mostly above about 13%, no sharp cut-off; inactive means mostly below about 14%; further: read at 38.3 µM for the half of the compounds with a filed dose; 0% is about no effect
Pf growth 96h – P. falciparum growth inhibition at 96 hours | P. falciparum luciferase reporter growth, 96 h | Potency, µM (series often up to 28.7 µM), for the others: at the top dose activity change, negative = inhibition, usual class: inhibitors | 6.9% of 320,000 active | AID 504834; further: potency means the concentration at half of the fitted maximal effect; on the % scale 0 is the no-effect control and ±100 the full control effect
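Readout is luminescence from an integrated firefly luciferase in P. falciparum. Red cells, 2% hematocrit and 0.05% parasitemia final, were cultured with compound through two parasite generations (96 hours) at 37 C, 5% CO2.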
Pf growth 48h – inhibits P. falciparum growth in the first generation, 48 h; P. falciparum luciferase growth in erythrocytes, 48 h; Potency, µM (top dose mostly 28.7 µM), for the others: at the top dose activity change, negative = inhibition, actives largely listed as inhibitors; 5.9% of 310,000 active; further: potency means the concentration at half of the fitted maximal effect; on the % scale 0 is the no-effect control and ±100 the full control effect
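Luciferase-expressing parasites in RBCs, 2% Hct / 0.1% parasitemia final; RPMI 1640 + 0.5% Albumax; 37 C, 5% CO2, one generation; luminescence read-out, lower signal = inhibition.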
Shiga inhibitor – Shiga toxin inhibition | Vero cells, Shiga toxin protein synthesis inhibition reporter | inhibition, % at 38.7 µM | 9.2% of 290,000 active; in the data active means inhibition mostly above about 28%, no sharp cut-off; inactive means mostly below about 43%; further: 0% is about no effect
An asterisk follows results filed as active; ? = inconclusive; . = no result shown; [ ] = remark or other dose. Unless noted, the call rests on the fitted dose curve; in most records, active means well fitted curve in the direction sought with a large enough effect; inconclusive means small, poorly fitted or top-dose-only effect, or another doubt; inactive means no such curve, though single readings can be large; an effect the other way counts as inactive or inconclusive.

SMILES	NS1 inh	FBPA Giardia inh	CHX counter	Pf growth 96h	Pf growth 48h	Shiga inhibitor
Cc1ccccc1Nc1nnc(SCC(=O)NCc2cccs2)s1	-3.1%	3.5%	-2.3	?	?	-5.1
Cc1ccccc1CNC(=O)Nc1ccc(Cl)cc1	0.0%	-3.9%	34.2*	6.9%	109.4%	69.3*
COc1ccc(C(=O)c2cn[nH]c2-c2ccc(C)cc2O)cc1	1.1%	7.6%	-2.5	-8.1%	-13.2%	-4.7
Cc1ccccc1[C@@H](NC(=O)OC(C)(C)C)C(=O)OC(C)(C)C	.	.	.	?	4.2%	.
Cc1ccc2c(c1)N(C(=O)CCC(=O)NCCCN1CCOCC1)CCO2	-10.5%	9.7%	-1.5	48.7%	49.4%	5.0
CCCC(=O)NC(c1ccc(OC)c(OC)c1)c1cc(Cl)c2cccnc2c1O (stereo not drawn)	1.3%	-6.4%	-2.7	?	9.28µM*	1.0
COc1ccc(Nc2nc(-c3cccc(OC)c3O)nc3ccccc23)cc1	10.8%	-0.4%	33.1*	?	7.38µM*	50.4*
COc1cccc(CSc2nc3ccccc3[nH]2)c1	-20.0%	-6.9%	29.9*	159.7%	149.7%	68.1
NS(=O)(=O)c1ccc(NC(=O)Nc2ccccc2)cc1	2.8%	8.1%	12.9	41.3%	33.9%	14.3
CCn1c2ccccc2c2cc(N=C3SC(CC(=O)Nc4ccccc4OC)C(=O)N3CCOC)ccc21 (stereo not drawn)	?	-7.7%	-2.5	?	9.28µM*	-10.4
COc1cc(C=O)ccc1Oc1nc(Nc2ccc(F)cc2F)nc(N2CCOCC2)n1	.	-2.0%	-3.3	-8.1%	?	-5.5
CCCc1n(CC(O)COC2CCCCC2)c2ccccc2[n+]1C (stereo not drawn)	-2.5%	1.7%	-2.3	-2.1%	4.15µM*	-15.9
CCN1C(=O)[C@H]2[C@H]3[C@H](O)[C@H](O)C/C(=N/O[C@@H]4O[C@@H](COC(C)=O)[C@@H](OC(C)=O)[C@@H](OC(C)=O)[C@H]4OC(C)=O)[C@@H]3CC[C@@H]2C1=O	.	3.0%[12.9 µM]	.	.	.	.
O=C(COc1ccccc1)OCC(=O)N1CCCc2ccccc21	.	.	.	33.0%	7.4%	.
O=C(O)[C@@H]1[C@H](C(=O)O)[C@]2(Cl)C(Cl)=C(Cl)[C@@]1(Cl)C2(Cl)Cl	-12.4%	.	.	.	.	.
Oc1ccc(-c2cn3cc(C(F)(F)F)ccc3n2)cc1	-3.4%	-21.5%	9.8	79.8%	82.7%	18.0
CC1CCCC(C)N1C(=O)COC(=O)c1nn(C)c(=O)c2ccccc12 (stereo not drawn)	3.1%	6.7%	10.9	-16.2%	-3.3%	30.7
Cc1cccc(NC(=O)CC2C(=O)NCCN2C(=O)Nc2ccc(Cl)cc2)c1 (stereo not drawn)	15.0%	.	10.1	?	-8.6%	21.0
O=c1cc(-c2ccccc2)nc2c(-c3ccccc3)c(C(F)(F)F)[nH]n12	17.0%	20.0%	1.7	2.3%	13.3%	-6.1
O=C(Nc1ccc(O)c(-c2nc3ccccc3s2)c1)c1cc(=O)c2ccccc2o1	10.6%	5.2%	-0.5	?	?	11.7
CCN(CC)c1ccc(/C=N/NC(=O)c2ccc([N+](=O)[O-])cc2)cc1	.	6.8%	11.6	44.1%	16.3%	4.5
CC(C)C[C@@H](CN=[N+]=[N-])N1CCN(C)CCC1=O	6.8%	-5.6%	-0.9	14.7µM*	9.1%	-4.5
COc1ccc(OC)c(S(=O)(=O)ON2C(=O)c3ccccc3C2=O)c1	12.6%	-4.2%	7.8	2.94µM*	41.8%	6.0
O=C(CCCOc1ccccc1)NN1C(=O)NC2(CCCCC2)C1=O	.	.	.	22.0%	-15.2%	.
O=C(Nc1ccc(F)cc1)Nc1ccc(Cl)cn1	-11.6%	4.0%	23.1*	80.6%	65.2%	61.5*
SMILES	NS1 inh	FBPA Giardia inh	CHX counter	Pf growth 96h	Pf growth 48h	Shiga inhibitor
COc1ccccc1C1CC(=O)NC(C)=C1C(=O)OC(C)C (stereo not drawn)	-5.1%	-0.4%	-1.4	24.0%	3.7%	-11.3
O=C(NCCc1nc2ccc(Cl)cc2[nH]1)C1CCC(=O)N(Cc2cccc(F)c2)C1 (stereo not drawn)	7.6%	.	-3.4	64.1%	-10.0%	-17.8
CCOc1ccc(N(CC(=O)N/N=C/c2ccccn2)S(=O)(=O)c2ccc(Cl)cc2)cc1	-3.9%	.	2.1	?	?	1.6
COc1cc(OC)cc(C(=O)Nc2c(C)nn(-c3ccccc3)c2C)c1	.	0.2%	-3.4	5.1%	1.6%	-18.5
O=C(CSc1nc(NS(=O)(=O)c2ccccc2)cc(=O)[nH]1)Nc1ccc(F)cc1	-19.2%	2.6%	-1.5	1.85µM*	-20.3%	-5.8
O=C1C2C3C=CC(C3)C2C(=O)N1c1cccc2cccnc12 (stereo not drawn)	6.7%	-0.4%	-3.6	5.86µM*	0.1%	18.6
O=C(N/N=C/c1cc(Br)c(O)c(Br)c1)c1cc2c(ccc3ccccc32)o1	-75.5%	.	9.2	13.1µM*	-17.1%	7.3
COc1ccc(-c2cc(C(=O)N/N=C/c3cccnc3)c3cc(C)cc(C)c3n2)cc1	-2.7%	3.1%	10.4	-25.8%	0.0%	8.7
O=C1NC2(CCN(Cc3ccccc3)CC2)Oc2ccccc21	.	15.7%	4.3	?	?	-22.6
COCC(C)Nc1ncnc2c1cnn2-c1ccc(Cl)cc1 (stereo not drawn)	.	-6.4%	32.8*	.	.	101.2*
Cc1ccc(C(=O)NCCn2cc(SCC(=O)Nc3nnc(C)s3)c3ccccc32)cc1	1.7%	-8.9%	7.6	4.15µM*	.	-6.6
OCCN1CCN(C(=S)c2ccc(Cl)c(Cl)c2)CC1	2.1%	12.6µM*	2.0	-0.1%	-11.0%	3.1
CCOC(=O)Cc1c(C)nc(Cc2ccc(OC(C)C)cc2)[nH]c1=O	.	2.0%	-3.5	23.6%	13.0%[5.75 µM]	14.4
COc1ccc(C2CC(c3ccccc3O)=NN2C(=O)c2ccccc2)cc1OC (stereo not drawn)	5.1%	4.8%	-2.2	4.15µM*	6.57µM*	-7.4
COc1cc(NC(=O)c2c(F)c(F)c(F)c(F)c2F)c(OC)cc1Cl	-1.2%	6.3%	-1.3	.	4.5%	-12.0
COc1ccc(C2CC(c3ccc(OC)cc3O)=NN2C(=O)c2ccccc2)cc1 (stereo not drawn)	2.1%	9.5%	4.2	?	-13.8%[0.00184 µM]	-6.0
CC(C)C(=O)N1CCC(n2nccc2NC(=O)CCOc2ccccc2)CC1	0.7%	.	17.5*	?	-10.5%	17.4
CCOc1ccc(/C=N/NC(=O)c2ccc(Cn3cc([N+](=O)[O-])cn3)o2)cc1	5.1%	8.4%	22.7*	?	0.6%	51.2*
CN(C)S(=O)(=O)c1ccc(N2CCN(S(=O)(=O)c3ccc(F)cc3)CC2)c(Cl)c1	-36.5%	9.2%	1.8	8.28µM*	7.38µM*	1.2
Oc1ccc(/C=N/Nc2ccnc3cc(Cl)ccc23)c(O)c1	-13.1%	0.0%	22.6*	0.37µM*	0.586µM*	37.6*
CCOCc1nnc(NC(=O)c2c(-c3ccccc3)noc2C)s1	9.5%	-24.9%	-6.0	-23.1%	-4.0%	2.1
O=C(/C=C/c1ccc2c(c1)OCO2)c1ccco1	10.0%	-1.8%	16.6*	6.57µM*	34.1%	29.4*
CCOC(=O)c1sc(NC(C)=O)cc1C	-94.0%	-2.0%	1.2	-2.9%	-2.3%	34.6
Cc1ccc(/C=N/Nc2ccnc3cc(Cl)ccc23)c(C)c1	5.3%	-4.0%	-2.9	?	0.208µM*	-2.7
C[C@@]12CCc3occc3[C@H]1CC[C@@]13C[C@@H](CC[C@H]12)[C@@](O)(CO)C3	.	2.3%	-9.5	.	.	-4.6
Cc1cc(C=C2C(=O)c3ccccc3C2=O)c(C)n1-c1ccc(Cl)cc1	-2.7%	-5.4%	13.8*	22.9%	11.3%	-6.4
